The values below come from ChEMBL document CHEMBL3988442, “University of Dundee, Small-Polar-MMV Screening Library” (2021).

The assay has as its target T1, Methionyl-tRNA synthetase, putative (Leishmania donovani (strain BPK282A1)) (UniProt E9BF75).
T1 sequence (whole entry): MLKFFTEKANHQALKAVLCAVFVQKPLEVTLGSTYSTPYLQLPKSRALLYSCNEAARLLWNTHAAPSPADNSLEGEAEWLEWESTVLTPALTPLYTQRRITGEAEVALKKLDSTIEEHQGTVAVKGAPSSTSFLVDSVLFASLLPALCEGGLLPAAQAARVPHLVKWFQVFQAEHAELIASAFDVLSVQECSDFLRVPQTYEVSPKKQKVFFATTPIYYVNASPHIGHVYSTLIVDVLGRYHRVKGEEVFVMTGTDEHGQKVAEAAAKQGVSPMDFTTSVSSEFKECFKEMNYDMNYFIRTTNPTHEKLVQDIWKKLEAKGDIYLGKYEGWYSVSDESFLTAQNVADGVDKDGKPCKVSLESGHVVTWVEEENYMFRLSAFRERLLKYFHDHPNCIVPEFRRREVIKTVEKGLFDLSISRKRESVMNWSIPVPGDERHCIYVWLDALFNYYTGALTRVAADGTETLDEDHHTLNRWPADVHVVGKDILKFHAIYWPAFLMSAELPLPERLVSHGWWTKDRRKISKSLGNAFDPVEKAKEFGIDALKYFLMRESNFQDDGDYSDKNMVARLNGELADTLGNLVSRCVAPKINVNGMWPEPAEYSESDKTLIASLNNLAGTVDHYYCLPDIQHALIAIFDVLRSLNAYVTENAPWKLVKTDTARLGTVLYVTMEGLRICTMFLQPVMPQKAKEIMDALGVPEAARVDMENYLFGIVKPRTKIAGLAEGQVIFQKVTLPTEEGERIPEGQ
Description: Leishmania donovani Methionine tRNA synthetase (LdMetRS):v7. Dose response assay. In kind it is functional. Set-up: conc 80 nM, time 150 minutes.

`CN(C)C(=O)C1CCN(c2cncc(-n3cccn3)n2)CC1`: the PXC50 reads like this: (MAX_EFFECT 5.700712589) less than 4; (MAX_EFFECT 11.44366197) less than 4.
Turning to `CCc1nc(N2CCC(C(=O)O)CC2)c2c3c(sc2n1)CCC3`, the PXC50 is, setting by setting: (MAX_EFFECT 11.47540984) less than 4; (MAX_EFFECT 12.29946524) less than 4.
`CN(C)C(=O)c1ccc2ccc(N3CCN(CC4CC4)CC3)n2c1` showed a PXC50 (MAX_EFFECT 43.08390023) of less than 4 and a PXC50 (MAX_EFFECT 51.58878505) of less than 4.
Take `Cc1nc(O)cc(C2CCN(c3nc(C)nc4sccc34)CC2)n1`: the PXC50 (MAX_EFFECT 2.659574468) was less than 4 and the PXC50 (MAX_EFFECT 5.699481865) is less than 4.
`COCCNc1nc(-c2ccc(C)cc2)cc(C(F)(F)F)n1` gave a PXC50 (MAX_EFFECT 7.978723404) of less than 4 and a PXC50 (MAX_EFFECT 8.29015544) of less than 4.
In turn, `COc1cccc(-c2cc(C(F)(F)F)nc(N3CCOCC3)n2)c1` came in with a PXC50 (MAX_EFFECT 8.510638298) of less than 4 and a PXC50 (MAX_EFFECT 10.3626943) of less than 4.
As for `Cc1ccc(-c2ncc(CNc3cnccc3CO)s2)cc1`, the PXC50 reads like this: (MAX_EFFECT 7.042253521) less than 4; (MAX_EFFECT 10.18518519) less than 4.
In the case of `CCc1nc(NCCCN(C)C)c2cc(CC)sc2n1`, the PXC50 (MAX_EFFECT 9.547738693) was less than 4 and the PXC50 (MAX_EFFECT 12.53071253) is less than 4.
With `COC(=O)c1sc2nc(C)nc(N(C)Cc3cc(C)on3)c2c1C`, the PXC50 runs as follows: (MAX_EFFECT 8.556149733) less than 4; (MAX_EFFECT 12.02185792) less than 4.
In the case of `COc1ccc(NC[C@@H](N)CC(C)C)c(Oc2ccc(Cl)cc2)n1`, the PXC50 is less than 4 (MAX_EFFECT 6.560636183) and less than 4 (MAX_EFFECT 6.651376147).
As for `Nc1noc2ccc(-c3cnc4ccc(NCCN5CCOCC5)nn34)cc12`, the PXC50 runs as follows: (MAX_EFFECT -0.438596491) less than 4; (MAX_EFFECT -1.041666667) less than 4.
With `O=c1cc(NCCCNCc2c[nH]c3ccc(Br)cc23)[nH]c2ccccc12`, the PXC50 (BOTTOM 0.0, HILLSLOPE 1.551467474, MAX_EFFECT 106.0606061, TOP 104.4534441) was determined as 5.79 and the PXC50 (BOTTOM 0.546192845, HILLSLOPE 1.22385612, MAX_EFFECT 106.0465116, TOP 107.4209254) is 5.79.
With `N[C@H]1CCOc2c(Cl)cc(Cl)cc21`, the PXC50 by setting is: (MAX_EFFECT 2.517162471) less than 2.7; (MAX_EFFECT 3.676470588) less than 2.7.
Turning to `CCC(CO)Nc1nc(CSc2ccccc2)nc2sc(C)c(C)c12` (stereo not given), the PXC50 by setting is: (MAX_EFFECT 23.49726776) less than 4; (MAX_EFFECT 24.06417112) less than 4.
Regarding `Cc1cc2c(N3CCCC3)nc(-c3cccnc3)nc2s1`, the PXC50 was less than 4 (MAX_EFFECT 8.196721311) and less than 4 (MAX_EFFECT 10.16042781).
`O=C(NCC1CCCCC1)c1cc(=O)c2cc[nH]c(=O)c2o1` displayed a PXC50 (MAX_EFFECT 5.901116427) of less than 4 and a PXC50 (MAX_EFFECT 6.333973129) of less than 4.
For the molecule `Cc1cc(C)n(-c2nc(NC3CCCC3)c3c4c(sc3n2)CCCC4)n1`, the PXC50 is, setting by setting: (MAX_EFFECT 22.91666667) less than 4; (MAX_EFFECT 34.21052632) less than 4.
In the case of `O=C(NC1CCCC1)c1ccc2ccc(N3CCOCC3)n2c1`, the PXC50 was found to be 4.9 (BOTTOM 3.55073469, HILLSLOPE 1.692539638, MAX_EFFECT 59.05660377, TOP 61.76844647) and 4.96 (BOTTOM 4.599152337, HILLSLOPE 2.687600256, MAX_EFFECT 55.70776256, TOP 54.83275802).
In the case of `CCNc1nc(-c2ccc(C)cc2)cc(C(F)(F)F)n1`, the PXC50 is less than 4 (MAX_EFFECT 4.797979798) and less than 4 (MAX_EFFECT 5.102040816).
Consider `O=C(NCC1(O)CCCCC1)c1cc(=O)c2cc(F)cc(O)c2o1`, for which the PXC50 runs as follows: (MAX_EFFECT 3.03030303) less than 4; (MAX_EFFECT 5.182341651) less than 4.
Take `COC(=O)CCNc1nc(CN2CCCCC2)nc2sc3c(c12)CCC3`: the PXC50 (MAX_EFFECT 7.808564232) was less than 4.31 and the PXC50 (MAX_EFFECT 7.888040712) is less than 4.
Regarding `CNC(=O)CN(C)c1nc(C)nc2sc3c(c12)CCC3`, the PXC50 is, setting by setting: (MAX_EFFECT 5.291005291) less than 4; (MAX_EFFECT 6.4) less than 4.
As for `CN(C(=O)c1ccc2ccc(N3CCN(S(C)(=O)=O)CC3)n2c1)C1CCCC1`, the PXC50 is, setting by setting: (BOTTOM 0.289643944, HILLSLOPE 2.293493597, MAX_EFFECT 58.37320574, TOP 59.73308371) 5.01; (BOTTOM 8.176661161, HILLSLOPE 2.054643886, MAX_EFFECT 62.15722121, TOP 64.55497205) 4.82.
`CC(C)C[C@@H](N)COc1cccc(F)c1Oc1cccc(Cl)c1`: the PXC50 (BOTTOM 1.372222408, HILLSLOPE 1.087653332, MAX_EFFECT 50.72463768, TOP 100.0) turned out to be 4.03 and the PXC50 (BOTTOM -0.306407193, HILLSLOPE 1.563618531, MAX_EFFECT 56.92963753, TOP 100.0) was found to be 4.11.
Consider `CS(=O)(=O)N1CCN(c2ccc3ccc(C(=O)NC4CCN(c5ncccn5)CC4)cn23)CC1`, for which the PXC50 is 4.97 (BOTTOM 1.498519447, HILLSLOPE 2.25926472, MAX_EFFECT 69.85645933, TOP 69.17206782) and 4.86 (BOTTOM 9.613017987, HILLSLOPE 3.179249655, MAX_EFFECT 74.58866545, TOP 74.15419217).
`CN(C)C(=O)N1CCN(c2ccc3ccc(C(=O)NC4CC4)cn23)CC1` showed a PXC50 (BOTTOM 3.433705082, HILLSLOPE 1.394575879, MAX_EFFECT 54.57943925, TOP 100.0) of 4.05 and a PXC50 (MAX_EFFECT 48.07256236) of less than 4.
For the molecule `Cc1cc(C(=O)NC2CCCC2)cn2c(N3CCN(S(C)(=O)=O)CC3)ccc12`, the PXC50 (BOTTOM 3.715191159, HILLSLOPE 1.052339001, MAX_EFFECT 54.38596491, TOP 65.94212945) worked out at 4.67 and the PXC50 (MAX_EFFECT 46.875) was less than 4.
`CS(=O)(=O)N1CCN(c2ccc3ccc(C(=O)NCC4CCCO4)cn23)CC1` (stereo not given): the PXC50 (BOTTOM -3.857720999, HILLSLOPE 1.705839216, MAX_EFFECT 57.40402194, TOP 63.01150798) worked out at 4.63 and the PXC50 (BOTTOM -4.829130924, HILLSLOPE 1.927262902, MAX_EFFECT 52.15311005, TOP 54.22060795) was 4.86.
In the case of `CS(=O)(=O)Nc1cccc2c(=O)cc(C(=O)NCC3CCCCC3)oc12`, the PXC50 runs as follows: (MAX_EFFECT 0.797448166) less than 4; (MAX_EFFECT 2.111324376) less than 4.
The molecule `CCC(=O)N1CCC(c2ncc3c(n2)CCNC3)CC1` gave a PXC50 (MAX_EFFECT 1.814058957) of less than 4 and a PXC50 (MAX_EFFECT 14.20560748) of less than 4.
